This excerpt belongs to a sample that is enriched for hits.
TTR transcr act: TTR transcription activators in neuroblastoma reporter cells, primary screen, cell-based, luminescence, SH-SY5Y, TTR promoter Gaussia luciferase; 100% = recombinant luciferase protein wells; activation, % at 16.7 µM; 1.3% of 92,000 active;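 active means activation above the mean of all tested compounds plus 3 SD, cut at about 9.5% in these data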;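 further: cells exposed to compounds for one day before reading; 0% = median of all test compound wells on the plate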
TTR inh HuH7: TTR promoter reporter inhibitors in hepatoma cells, counter-screen for TTR transcription activator project, cell-based, luminescence, HuH7 hepatoma; shares compounds with TTR transcr act; HuH7 TTR promoter-Gaussia luciferase reporter; inhibition, % at 16.7 µM; 4% of 1,100 active;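 active means average inhibition above the solvent-only control wells' mean plus 3 SD, cut at about 15% in these data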;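 further: 0% = cells with DMSO only and 100% = cells with inhibitor control FD; inhibitors lower well luminescence so higher value means more inhibition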
TTR act confirm: TTR transcription activators, retest, confirmation, cell-based, luminescence, SH-SY5Y, triplicate; AID 1117280, 2014; shares compounds with TTR transcr act; 1,100 tested, under 10 active; activation, % at 16.7 µM; SHSY5Y TTR promoter Gaussia luciferase; 100% = purified Lucia enzyme wells, no cells;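 active means mean activation above a set limit taken from the earlier primary screen, cut at about 11% in these data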;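 further: 0% = DMSO-treated cells and 100% = recombinant Lucia luciferase without cells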
The depositor's hits bear a star; ! = not active in a repeat.

`CCOC(=O)N1CCN(C(=O)C[C@@H]2C[C@@]3(C(=O)OCC)CCC=C3N(Cc3ccc4c(c3)OCO4)C2=O)CC1` gave TTR transcr act 1.4.
CCN1C(=O)[C@H]2[C@H]3CN=C(SCc4ccc(Cl)cc4)N3[C@@](Cc3ccccc3)(C(=O)OC)[C@H]2C1=O was read as TTR transcr act -2.5.
For COCCN1CCC(CNCc2c(C(=O)N3CCCCC3)nc3c(C)cccn23)C1 (stereo not given) the results were TTR transcr act -0.6.
`COc1cccc(NC(=O)C2CCCN2S(=O)(=O)c2ccc3c(c2)C(C)(C)C(=O)N3C)c1` (stereo not given) gave TTR transcr act -1.5.
Screening Cc1ccc2nc(SCCC#N)nc(C)c2c1 returned TTR transcr act -2.7.
For CC1CCN(c2ncccc2C(=O)O)CC1 the results were TTR transcr act 1.7.
`CC(=O)c1cc(C(C)=O)c(C)nc1C` gave TTR transcr act 9.9*, TTR inh HuH7 -7.4 and TTR act confirm 12.8*.
COc1ccccc1-c1csc(C(O)c2ccccc2)n1 (stereo not given) was read as TTR transcr act 0.0.
For Cn1nc(C(=O)NC2CCC(O)CC2)c2ccccc2c1=O (stereo not given) the results were TTR transcr act -0.2.
Screening COc1cccc(NC(=O)CN(C)C(=O)c2ccc(NS(=O)(=O)c3ccc(F)cc3)cc2)c1 returned TTR transcr act 0.5.
For CC(C)(C)C(=O)Nc1cc2nn(-c3ccccc3)nc2cc1Cl the results were TTR transcr act -1.1.
`C[C@H](CO)N1C[C@H](C)[C@@H](CN(C)C(=O)NC2CCCCC2)OCc2cn(nn2)CCCC1=O` gave TTR transcr act 0.4.
O=C1C(=O)N(Cc2ccc(-c3ccccc3)cc2)c2ccc(OC(F)(F)F)cc21 was read as TTR transcr act -3.1.
`CCC(C)CCN1C(N(C)C)=NC[C@@H]1Cc1ccccc1` (stereo not given in full) gave TTR transcr act 1.4.
`CCOC(=O)C(=O)Nc1ccccc1C(=O)NC(C)C` gave TTR transcr act 0.2.
Screening Fc1c(CSC(=S)N2CCOCC2)cccc1CSC(=S)N1CCOCC1 returned TTR transcr act -0.6.
Screening CCCCOc1ccc(NC(=O)CN2CCN(CC)CC2)cc1 returned TTR transcr act 24.3*, TTR inh HuH7 -8.8 and TTR act confirm 1.1.
For O=C(NC(=O)c1ccccc1Cl)Nc1ccc(-c2cnco2)cc1 the results were TTR transcr act -0.3.
Screening O=C(N/C(=C/c1cccnc1)C(=O)N1CCOCC1)c1ccccc1F returned TTR transcr act 20.2*, TTR inh HuH7 -2.8 and TTR act confirm -0.8.
Screening CC(C)(C)c1ccc(-c2noc(CCC(=O)NC3CC3)n2)cc1 returned TTR transcr act 5.7.
For CCNC(=O)Cc1ccc(Br)cc1 the results were TTR transcr act 3.2.
`CC12COC3(C(=O)NCCc4ccccc4)CC1CCC32C` (stereo not given) gave TTR transcr act 3.1.
Screening COc1ccc(/C=N\NC(=O)CCc2c(C)n[nH]c2C)c(OC)c1OC returned TTR transcr act -0.9.
`CCOc1ccc(N(C(C)=O)c2nc(C)cc(C)c2C#N)cc1` gave TTR transcr act 19.3*, TTR inh HuH7 -6.4 and TTR act confirm 0.2.
`O=C(COc1ccc(Cl)cc1)NCc1nnc(SCC(=O)NCc2ccc3c(c2)OCO3)o1` gave TTR transcr act -0.8.
`OC(c1ccccc1)c1ncc(-c2cccc(OCc3ccccc3)c2)[nH]1` (stereo not given) gave TTR transcr act -1.6.
For COC(=O)[C@]12C[C@H](CC(=O)N3CCOCC3)C(=O)N(Cc3cccc4ccccc34)C1=C[C@H](COCc1ccccc1)O[C@@H]2C the results were TTR transcr act 1.0.
For O=C(Nc1ccc(Cl)cc1)C1Cc2c(-c3ccc(Cl)cc3)ccnc2O1 (stereo not given) the results were TTR transcr act 1.3.
For Cc1c(CC(C)C)nc(N)c(C#N)c1-c1ccccc1 the results were TTR transcr act 0.4.
`Cc1csc(NC(=O)c2ccccc2)n1` gave TTR transcr act -0.5.
For COC(=O)[C@@H]1C[C@H]1[C@@H](NS(=O)(=O)c1ccccc1)c1ccccc1 the results were TTR transcr act 10.0*, TTR inh HuH7 -17.1 and TTR act confirm -0.7.
CC(C)[C@H](NC(=O)N1CC(=O)Nc2ccccc21)C(=O)N[C@@H](Cc1ccccc1)C(=O)O was read as TTR transcr act 2.0.
`C=Cn1cc(CNC[C@H]2O[C@@H](n3cc(C)c(=O)[nH]c3=O)C[C@@H]2O)c(C)n1` gave TTR transcr act 11.4*, TTR inh HuH7 -13.2 and TTR act confirm -0.5.
Screening Cc1ccc(N(Cc2cc3ccccc3[nH]c2=O)C(=O)c2cccs2)cc1C returned TTR transcr act 1.6.
`CCCCCCCCN1C(=O)N(Cc2ccc(OC)cc2)S(=O)(=O)c2ccc(F)cc21` gave TTR transcr act -1.1.
`Cc1ccc(S(=O)(=O)N2CC(O)CC2C(=O)NCc2ccc3c(c2)OCO3)cc1` (stereo not given) gave TTR transcr act 14.5*, TTR inh HuH7 -4.2 and TTR act confirm -0.6.
O=C(NCCc1ccccc1)c1c(O)c2ccccc2[nH]c1=O was read as TTR transcr act 1.5.
For CC1(C(=O)NCc2ccccc2)CCC(=O)N1CC(F)(F)F (stereo not given) the results were TTR transcr act 1.6.
`COC(=O)C1=C(N)Oc2cc(C)n(Cc3cccnc3)c(=O)c2C1c1ccc(OC)c(OC)c1` (stereo not given) gave TTR transcr act 18.0*, TTR inh HuH7 -8.7 and TTR act confirm 0.2.
Cc1ccc(NC(=O)N2CCCC2C(=O)NCc2ccc3c(c2)OCO3)cc1 (stereo not given) was read as TTR transcr act 0.0.
`COc1cc(NC(=O)C2CCN(S(=O)(=O)c3ccc4[nH]c(=O)oc4c3)CC2)cc(OC)c1` gave TTR transcr act 1.7.
Screening COc1ccc(CN2C(=O)CCC2(C)c2nnnn2Cc2ccccc2)cc1 (stereo not given) returned TTR transcr act 0.7.
CCn1c(C(O)c2cccc(OC)c2OC)nc2ccccc21 (stereo not given) was read as TTR transcr act 5.8.
Cc1[nH]c2ccccc2c1C(=O)CSc1nc2ncc(Cl)cc2[nH]1 was read as TTR transcr act -1.9.
Screening COc1cc(/C=C/C(=O)OCC(=O)NCCC2=CCCCC2)cc(OC)c1OC returned TTR transcr act 10.2*, TTR inh HuH7 -13.6 and TTR act confirm -0.3.
For COc1cc(OC)cc(C(C)c2ccc(-c3ccccc3)cc2)c1 (stereo not given) the results were TTR transcr act -0.4.
